Source: PubChem
An excerpt weighted towards active compounds, which were near 19% of everything screened.
HT1080 IDH1KD tx: qHTS for induction of synthetic lethality in tumor cells producing 2HG: qHTS for the HT-1080-IDH1KD cell line | HT-1080 IDH1 knockdown viability, ATP luminescence, 48 h | Potency, µM (titrated, usually from 46.1 µM), for the others: at the highest dose activity, negative = toxicity, hits mostly cytotoxic | 360,000 tested, 2% active | AID 686971, 2013;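 further: potency means the concentration at half of the fitted maximal effect; 0% = DMSO wells and -100% = cell-free medium wells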
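Luminescent ATP read-out (CellTiter-Glo, 10 min at room temperature) after 48 h compound exposure at 37 °C gave viability of IDH1-knockdown HT-1080 cells. Activity was normalised to DMSO and cell-free wells, then fitted as concentration-response curves.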
HT1080NT lethal: qHTS for induction of synthetic lethality in tumor cells producing 2HG: qHTS for the HT-1080-NT fibrosarcoma cell line. HT-1080-NT fibrosarcoma viability, CellTiter-Glo ATP luminescence, 48 h. Potency, µM (titrated, usually from 46.1 µM), for the others: at the top dose activity, negative = less viability, hits mostly cytotoxic. 360,000 tested, 1.6% active. AID 686970, 2013;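 further: NT is the 2HG producing partner of a matched IDH1 knockdown line; potency means the concentration at half of the fitted maximal effect; 0% = DMSO-treated cells and -100% = media-only wells without cells; nearly all actives have a fitted effect of over 55% in size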
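Fibrosarcoma NT cells, 750 per well in 5% FBS RPMI, were exposed to compound for 48 hours. Viability: CellTiter-Glo luminescence.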
DT40 TDP1 no CPT: qHTS for Inhibitors of human tyrosyl-DNA phosphodiesterase 1 (TDP1): qHTS in cells in absence of CPT; DT40 Tdp1-/- hTDP1 cells, no CPT, ATP luminescence, 48 h; Potency, µM (series often up to 46.2 µM), for the others: at the highest dose activity change, negative = growth inhibition, hits mostly inhibitors; 420,000 tested, 15% active; AID 686978, 2013; further: potency means the concentration at half of the fitted maximal effect; nearly all actives have a fitted effect of over 55% in size
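Chicken DT40 Tdp1-/- cells stably complemented with human TDP1 were seeded at 400 cells/well with DMSO in place of 20 nM camptothecin. After compound pinning, cells grew at least 48 hr at 37 °C; viability read by CellTiter-Glo luminescence.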
ELG1 DNA repair: qHTS screen for small molecules that inhibit ELG1-dependent DNA repair in human embryonic kidney (HEK293T) cells expressing luciferase-tagged ELG1 | Potency, µM (titrated, usually from 46.1 µM), for inactives: at the top dose activity change, negative = inhibition, hits mostly inhibitors | 330,000 tested, 2.3% active | HEK293T ELG1-luciferase reporter, luminescence, 16 h; DNA damage induced by 5-fluorouridine; further: potency means the concentration at half of the fitted maximal effect; nearly all actives have a fitted effect of over 55% in size
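Reporter activity after DNA damage by 5-fluorouridine is monitored. Compound-treated cells incubate 16 hr at 37 °C, then ONE-Glo is added for 30 min before luminescence reading.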
DT40 TDP1 CPT: qHTS for Inhibitors of human tyrosyl-DNA phosphodiesterase 1 (TDP1): qHTS in cells in presence of CPT; 420,000 tested, 12% active; Potency, µM (titrated, usually from 46.2 µM), without a hit: at the top dose activity change, negative = growth inhibition, actives largely listed as inhibitors; chicken DT40 Tdp1-/-;hTDP1 cells + 20 nM CPT, ATP luminescence, 48 h; further: potency means the concentration at half of the fitted maximal effect; nearly all actives have a fitted effect of over 55% in size
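Cell growth measured by CellTiter-Glo luminescence after a minimum 48 h, 37 C compound exposure with 20 nM CPT in Tdp1-knockout DT40 cells stably expressing hTDP1, seeded 400/well; qHTS titration format.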
IL-1B inflam inh: qHTS for Inhibitors of Inflammasome Signaling: IL-1-beta AlphaLISA Primary Screen. AID 743279, 2014. 360,000 tested, 4.7% active. THP-1 LPS/ATP IL-1B secretion, AlphaLISA, 16 h; stronger effect = lower value. activity change, % at 57.5 µM; in the data active means activity change below about -50%; inconclusive means mostly about -30% to -49%
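Secreted IL-1B measured by AlphaLISA bead assay after 16 h compound exposure of THP-1 cells; compounds (final up to 57.5 uM) added 1 h before LPS (250 ng/mL) and ATP (1.25 mM) stimulation; lower signal means less secretion.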
The depositor's hits bear a star; i = inactive; u = inconclusive; x = no result shown. Unless noted, the call rests on the fitted dose curve; in most records, active means well fitted curve in the direction sought with a large enough effect; inconclusive means small, poorly fitted or top-dose-only effect, or another doubt; inactive means no such curve, though single readings can be large; an effect the other way counts as inactive or inconclusive. Unless noted, on the % scale 0 is the no-effect control and ±100 the full control effect.

SMILES	HT1080 IDH1KD tx	HT1080NT lethal	DT40 TDP1 no CPT	ELG1 DNA repair	DT40 TDP1 CPT	IL-1B inflam inh
CNc1nnc(-c2cc3cc(Cl)ccc3oc2=O)s1	0.5%	12.0%	0.8%	u	-21.1%	-7.0
CCOC(=O)N1CCN(CC(O)COc2cc(C)ccc2C(C)C)CC1 (stereo not given)	11.3%	8.8%	8.2µM*	1.6%	-29.0%	-4.2
O=c1oc2ccc(Cl)cc2cc1-c1nnc(Nc2cccc(C(F)(F)F)c2)s1	7.6%	-3.5%	2.59µM*	1.1%	u	-7.2
CCOc1ccc(CCNC(=O)Cn2c(-c3nonc3N)nc3ccccc32)cc1OCC	-11.0%	-4.3%	12.6µM*	u	10µM*	-3.2
CC(=O)N1C[C@H]2CON(C)[C@H]2C[C@H]1c1ccc(-c2cccnc2)cc1	15.4%	0.8%	-24.4%	x	3.9%	-4.5
Cc1cc(Cl)cc(Cl)c1OCCOCCN(C)C	-22.9%	-11.3%	14.6µM*	u	u	0.0
COc1ccc(OC)c(-c2csc(NC(=O)CSc3ccccc3)n2)c1	1.0%	-1.2%	13µM*	-26.1%	u	u
COc1ccccc1Nc1nc(N)nc(CCl)n1	11.6µM*	23.1µM*	13µM*	u	18.4µM*	-100.1*
O=C(c1ccc2c(c1)N(Cc1cccc(Cl)c1)C(=O)c1ccccc1S2(=O)=O)N1CCCCC1	x	x	u	x	16.4µM*	x
CC(=O)Nc1ccc(NC(=O)c2ccc(COc3ccc(Cl)cc3Cl)o2)cc1	x	x	16.4µM*	x	16.4µM*	x
CCCCCCCCC/C(=N\O)c1ccccn1	u	-29.0%	23.1µM*	u	23.1µM*	61.1
COc1cccc(C2C=C(c3ccc(Br)s3)Nc3ncnn32)c1OC (stereo not given)	4.7%	6.4%	u	-14.6%	u	-18.4
COc1ccc(Cn2cc(CN3CC(N4CCN(C)CC4)CS3(=O)=O)nn2)cc1 (stereo not given)	12.4%	22.8%	u	x	5.8%	12.7
C[C@H]1CN([C@@H](C)CO)C(=O)CCCn2cc(nn2)CO[C@@H]1CN(C)C(=O)Nc1ccc(F)cc1	5.1%	12.0%	8.6%	x	-21.4%	3.7
CCC(C)c1ccc(S(=O)(=O)Nc2cccnc2)cc1 (stereo not given)	u	-8.8%	29.1µM*	u	u	34.1
CCOC(=O)CNC(=O)CSc1nnc(CCc2nc3ccccc3[nH]2)n1C	1.0%	7.0%	3.7%	-7.1%	4.4%	19.7
COc1ccccc1-c1c(C)nn2c(-c3ccccc3)cc(C)nc12	-16.8%	-5.7%	20.6µM*	u	14.6µM*	-70.3*
COc1ccccc1C(=O)ON=C1c2ccccc2-c2ccccc21	-15.2%	-10.3%	23.1µM*	u	-26.6%	-11.2
CCc1cc(-c2[nH]ncc2-c2ccc([N+](=O)[O-])cc2)c(O)cc1OC	-2.7%	-5.3%	u	0.4%	u	u
C[C@]12c3[nH]c4cc(-c5ccco5)ccc4c3CCN1C(=O)[C@@H](CC(=O)NCc1cccc(C(F)(F)F)c1)C[C@@H]2C(=O)N1CCCCC1	u	u	25.9µM*	-7.4%	u	-60.1*
CC1CCN(CCCNC(=O)c2cc3c(s2)-c2ccccc2OC3)CC1	u	23.1µM*	u	10.5%	u	-27.3
Cc1cc(C)n2c(Br)c(CSc3nc4ccccc4s3)nc2n1	-1.3%	0.8%	18.4µM*	u	-26.0%	-5.2
CC(C)c1ccc(-c2noc(SCC(=O)N3CCN(c4ccc(F)cc4)CC3)n2)cc1	x	x	-16.5%	x	-22.1%	x
CCCCCCCCC(=O)N/N=C/c1ccccn1	0.0%	u	u	-6.2%	18.4µM*	22.7
COc1ccc(Cn2nnnc2C(c2ccccn2)N2CCN(c3cc(Cl)ccc3C)CC2)cc1 (stereo not given)	-19.2%	-21.1%	u	u	29.1µM*	u
SMILES	HT1080 IDH1KD tx	HT1080NT lethal	DT40 TDP1 no CPT	ELG1 DNA repair	DT40 TDP1 CPT	IL-1B inflam inh
Cc1ccccc1CNC(=O)c1ccc2sc([C@H]3C[C@H](O)[C@@H](CO)O3)nc2c1	0.3%	-1.0%	u	x	-3.5%	6.4
O=C(NCc1ccco1)c1ccc(N2CCCCC2)c([N+](=O)[O-])c1	0.3%	-2.8%	-26.8%	u	1.5%	u
Cc1ccccc1C(=O)N1CCC(C(=O)Nc2ccc(C)c(S(=O)(=O)N3CCCCC3)c2)CC1	-10.2%	-1.4%	5.8µM*	u	13µM*	-26.0
O=C(Nc1cccnc1N1CCOCC1)c1cccs1	4.9%	8.5%	-19.3%	-5.3%	6.2%	-12.8
CC(C)c1ccc(-c2nnn(CC(=O)N3CCCCC3)n2)cc1	2.0%	1.9%	-23.1%	u	-6.7%	-4.7
Cn1c(-c2nc(-c3ccccc3)cs2)nc2ccccc21	x	x	u	x	12.5%	x
CN(c1ccc(C(=O)N2CCN(Cc3ccccc3)CC2)cc1)S(=O)(=O)c1ccc(Cl)cc1	u	-5.0%	16.4µM*	-16.7%	u	x
COc1ccc(C(=O)c2sc3nc4c(c(C(F)(F)F)c3c2N)CN(C(C)=O)CC4)cc1OC	x	x	16.4µM*	x	18.4µM*	x
CN(CC(=O)Nc1ccc(Cl)c(C(F)(F)F)c1)C(=O)CNC(=O)C1CCCCC1	-3.1%	-0.2%	16.4µM*	5.7%	u	10.2
CSc1nc2sc3c(c2c(=O)n1C)CCCC3	19.8%	-1.8%	u	u	-24.4%	24.8
CCc1cccc(N2C(=O)N(CC(=O)NCc3cccc(OC)c3OC)c3ccccc3S2(=O)=O)c1	x	x	u	x	13µM*	x
COc1ccc(CCC(C)N(C)Cc2ccccc2)cc1 (stereo not given)	-1.6%	-3.9%	u	-0.2%	-21.4%	-4.1
Cc1nn(-c2ccccc2)c(N2CCCCC2)c1/C=N/NC(=O)c1ccncc1	-4.4%	-10.8%	23.1µM*	u	13µM*	11.5
O=c1c(O)c(-c2ccccc2)oc2ccc3occc3c12	x	x	0.3%	x	-17.0%	x
Nc1cc(=O)[nH]c(SCC(=O)Nc2ccccc2Sc2ccccc2)n1	-8.0%	-17.9%	u	u	u	41.5
Cc1ccccc1/C=N/n1c(-c2ccccn2)n[nH]c1=S	0.4%	7.4%	-3.1%	4.5%	15.0%	24.2
